Compound activity: PubChem, National Center for Advancing Translational Sciences (NCATS)
HPGD block – blocks human HPGD enzyme activity | purified HPGD, NADH fluorescence kinetic, PGE2 substrate | 4.3% of 150,000 active | Potency, µM, for inactives: at the highest dose activity change, negative = inhibition, hits mostly inhibitors | AID 894 | P15428; also: potency is read from the fitted curve at half-maximal effect
Target sequence (P15428 whole entry, looked up): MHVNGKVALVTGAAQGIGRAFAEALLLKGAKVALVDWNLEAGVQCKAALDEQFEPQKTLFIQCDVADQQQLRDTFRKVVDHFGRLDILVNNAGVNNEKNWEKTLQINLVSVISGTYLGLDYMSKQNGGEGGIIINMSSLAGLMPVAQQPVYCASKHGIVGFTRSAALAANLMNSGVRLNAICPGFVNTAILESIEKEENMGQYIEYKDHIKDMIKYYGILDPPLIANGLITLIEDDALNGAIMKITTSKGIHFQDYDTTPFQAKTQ
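20 nM HPGD preincubated 15 min at room temperature with compound in 50 mM Tris-HCl pH 8, 0.01% Tween 20. Started with 1 mM NAD+ and 30 uM prostaglandin E2; NADH fluorescence (360/450 nm) read 5 times over 30-s intervals, last minus first.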
ALDH1A1 block – inhibitors of human aldehyde dehydrogenase 1A1; P00352; 7.3% of 220,000 active; Purified ALDH1A1, NADH fluorescence, propionaldehyde substrate; Potency, µM (highest dose often 75.3 µM), for inactives: at the highest dose activity, negative = inhibition, usual class: inhibitors;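 also: potency is read from the fitted curve at half-maximal effect; plate controls were no enzyme wells and a reference inhibitor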
IMPase cell inh – membrane-permeable compound that blocks inositol monophosphatase. P97697. inhibition (IP1 accumulation), % at 46.1 µM. 120,000 tested, under 10 active. CHO-M1 cells, IP1 accumulation, HTRF TR-FRET ratio; active = well fitted curve in the direction sought with a large enough effect in the signal ratio, not every such curve was filed as active; inconclusive = small, poorly fitted or top-dose-only effect, or a change in a side signal; inactive = no such curve, though single readings can be large or run the other way; the % refers to the signal ratio;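 also: cells stimulated with carbachol in lithium chloride buffer; plate controls were DMSO basal wells for no effect and reference inhibitor wells for full effect; higher means more IMPase inhibition seen as more IP1 and lower FRET ratio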
Target sequence (P97697 whole entry, looked up): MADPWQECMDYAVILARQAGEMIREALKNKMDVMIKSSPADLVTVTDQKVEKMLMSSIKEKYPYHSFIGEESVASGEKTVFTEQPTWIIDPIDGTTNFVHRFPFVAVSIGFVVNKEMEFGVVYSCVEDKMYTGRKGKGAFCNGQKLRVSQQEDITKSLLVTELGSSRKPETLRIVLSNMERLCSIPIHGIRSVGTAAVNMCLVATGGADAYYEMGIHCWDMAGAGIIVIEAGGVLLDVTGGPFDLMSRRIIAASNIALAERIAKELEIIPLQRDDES
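Carbachol-driven Gq signalling in CHO-M1 cells (2000/well) generates IP1. Compounds that block IMPase raise IP1 and so reduce the FRET signal from Eu-anti-IP1 and d2-IP1 after a 10 min room-temperature lysis.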
* = called active by the depositor; ? = inconclusive; · = no result shown; [ ] = another dose, or the depositor's remark. An excerpt weighted towards active compounds, which were near 9% of everything screened. Unless noted, calls follow the shape of the dose curve; as a rule, active = well fitted inhibition curve with a large enough effect (not every such curve was filed as active); inconclusive = small, poorly fitted or top-dose-only effect, or another doubt; inactive = no such curve, though single readings can be large or run the other way. Unless noted, % is scaled to controls: 0 for no effect and ±100 for the full control effect.

SMILES	HPGD block	ALDH1A1 block	IMPase cell inh
O=C(NCCc1cn2ccsc2n1)C1CCCCC1	-29%	2%	2
C=CCNC(=O)c1ccc2nc(-c3ccccc3)c(-c3ccccc3)nc2c1	?	?	19
CCCCc1cc2c(cn1)=C(OC(=O)c1cnc3ccccc3n1)C(C)(OC(=O)CC)C(=O)C=2 (stereo unspecified)	-8%	3.2µM*	·
COC(=O)NC(c1ccc2ccccc2c1)C(C(C)=O)C(=O)OC (stereo unspecified)	·	-4%[13.5 µM]	·
CC(=O)Nc1ccc(Oc2ccccc2)cc1	·	4%	·
N=C(N)S/C=C\C(=O)O	35µM*	7.9µM*	-2
Cc1ccc(C(=O)c2ccc([N+](=O)[O-])cc2)cc1C	-18%	?	13
COc1ccc(-c2nc3ccccc3o2)cc1NC(=O)c1ccc(-c2cccc(Cl)c2C)o1	·	·	-6
CC1(C)S[C@H]2C(NC(=O)[C@@H](N)c3ccc(O)cc3)C(=O)N2[C@@H]1C(=O)O (stereo partly specified)	-8%	4%	·
Cn1c(COc2ccc(Cl)cc2)nnc1SCC(=O)Nc1ccc2c(c1)CCC2	-4%	-4%	·
CCOC(=O)/C(=C\c1cccc(O)c1)c1nc2sc(C)c(C)c2c(=O)[nH]1	7.9µM*	7.9µM*	·
CC(=O)Cc1cc(O)c2ccccc2c1OC(=O)c1ccc(Br)cc1	·	8%	·
O=C(Nc1cc(Cl)ccc1Cl)N1CCCC1	·	0%	·
COCOc1ccc(OC)cc1C(=O)C1O[C@H]1c1ccc(OC)c(Br)c1 (stereo partly specified)	-17%	?	·
CCOC(=O)C1CCCN(C(=S)Nc2ccc(C)cc2C)C1 (stereo unspecified)	-4%	6%	9
COc1ccc(/C=C/C(=O)Nc2sc(C)c(C)c2C(=O)O)cc1	·	·	-10
CC(Sc1nnc2c(n1)C1(C)CCC2C1(C)C)C(=O)Nc1ccccc1 (stereo unspecified)	-12%	-12%	-3
Cc1ccc(C)c(N2CCN(C(c3ccccc3)c3nnc(-c4ccccc4F)o3)CC2)c1 (stereo unspecified)	·	·	8
O=C(Cc1ccccc1)NNC(=O)Nc1ccc(Cl)c(Cl)c1	-2%	4%	7
CC1(C)Cc2c(sc3c2C2=NCCN2C=N3)CS1	-13%	-1%	6
O=c1c2ccccc2nc(-c2ccccc2)n1Cc1ccco1	-18%	?	0
O=C(Nc1ccccc1)N1CCN(Cc2ccc(Cl)cc2)CC1	·	-3%	·
O=[N+]([O-])c1c(NCCCO)cc(SCc2ccco2)c2nonc12	-12%	?	·
C=CCc1cc(C)ccc1OCCOCCn1ccnc1	1%	25µM*	·
CC(C)C(=O)Nc1ccc(NC(=O)c2ccco2)cn1	·	28µM*	6
SMILES	HPGD block	ALDH1A1 block	IMPase cell inh
COc1ccccc1-n1cc(C(=O)c2cc(Cl)ccc2O)cc(C#N)c1=O	·	6%	·
CC(=O)N[C@@H](Cc1c[nH]c2ccccc12)C(=O)OCC(=O)Nc1ccc(S(=O)(=O)N(C)C)cc1	·	4µM*	·
COc1ccc(Cl)cc1C(=O)CSc1nnnn1C1CCCC1	·	2µM*	4
COC(=O)C(c1ccc(OC)c(OC)c1)C1c2ccccc2C=C(C)N1C(=O)OC (stereo unspecified)	-9%	-5%	·
COc1ccc(C(=O)Nc2ccc(-c3cc4ccccc4oc3=O)c(C)c2)cc1Br	·	·	-2
CC(C)OCCCN1C=C2C(=O)C(C)(OC(=O)C3CCCC3)C(=O)C=C2C=C1c1ccsc1 (stereo unspecified)	-6%	?	·
Cc1ccc(Cl)cc1NC(=S)N(Cc1cccnc1)Cc1ccccc1Cl	·	11µM*	·
CCCCOC(=O)Nc1ccc(C(=O)OC)cc1	-23%	2%	4
COC(=O)c1ccc(N2CCCCC2)c(NS(=O)(=O)c2ccc(C)cc2)c1	-12%	7.9µM*	6
CC1(C)Cc2ccccc2C(CSc2ccccc2C(=O)O)=N1	·	40µM*	·
CC(Oc1ccc2c(-c3ccccc3)cc(=O)oc2c1)C(=O)O (stereo unspecified)	?	28µM*	-7
Cc1cc(C(=O)N2CCN(S(=O)(=O)c3ccccc3F)CC2)c(C)o1	·	-9%	·
CCOc1ccccc1C(=O)N(CN1CCCC1=O)c1cccc(Cl)c1	2%	-6%	-11
CCOC(=O)C(C)n1cnc2c(oc3ccccc32)c1=O (stereo unspecified)	-4%	-9%	4
COc1cccc(CNc2ccc3c(c2)CCC3)c1	-23%	13µM*	-1
CCNc1nc(N)nc(Oc2ccc(OCCOc3ccc(Cl)cc3Cl)nn2)n1	1µM*	-3%	11
N#CC(C(=O)c1ccccc1)=C1SCCS1	·	14µM*	·
Cc1cccc(N2CCN(S(=O)(=O)c3cnc[nH]3)CC2)c1C	-4%	5%	1
COC(=O)N1CCC2(CCCN(Cc3ccccc3)C2)CC1	-2%	?	·
O=C(NCC1CCCO1)C1CCC(CNS(=O)(=O)c2ccccc2)CC1 (stereo unspecified)	-9%	14µM*	-4
Cc1ccc(C)c(NC(=O)CNS(=O)(=O)c2ccccc2)c1	-4%	-1%	-11
CCOC(=O)c1c(C)oc(NC(=O)COc2ccc(Cl)cc2C)c1C#N	32µM*	?	0
O=C(CN1C(=O)COc2ccc(S(=O)(=O)N3CCCC3)cc21)NC1CCCCCCC1	-4%	9%	-27
O=C(CSCc1cnn(-c2ccccc2)c1-n1cccc1)NCc1ccccn1	·	9%	·
CC1CCCN(c2nc3c(c(=O)[nH]c(=O)n3C)n2CCSc2nc3ccccc3o2)C1 (stereo unspecified)	-10%	5%	6
SMILES	HPGD block	ALDH1A1 block	IMPase cell inh
CC(=O)NC(Cc1c[nH]c2ccccc12)C(=O)Nc1ccc2c(c1)OCO2 (stereo unspecified)	-6%	11%	4
O=C(CSc1nnc(-c2ccccc2Cl)o1)N1CCCCC1	25µM*	?	-8
Cc1ccc(C)c(CSc2nc3[nH]ncc3c(=O)[nH]2)c1	·	12%	·
O=C(NCCSCc1ccc(Cl)cc1)c1cccs1	·	-3%	·
O=C1C=C[C@@H](O)[C@H]2[C@@H]3C(=O)N(Cc4ccccc4)C(=O)[C@@H]3CC[C@H]12	·	3.2µM*	·
Cc1ccc(NC(=O)N2CCC(c3nc4c(nnn4Cc4cccc(Cl)c4)c(=O)[nH]3)CC2)cc1	2µM*	-17%	-4
Cn1c(=O)c2cnc(-c3ccc(C(F)(F)F)cc3)nc2n(C)c1=O	·	6%	·
CC(=O)OC[C@@H]1O[C@@H](O/N=C2/C[C@@H](O)[C@@H](O)[C@@H]3[C@@H]4C(=O)N(Cc5ccccc5)C(=O)[C@H]4CC[C@@H]23)[C@H](OC(C)=O)[C@H](OC(C)=O)[C@@H]1OC(C)=O	·	1%[13.5 µM]	·
COc1ccc(CC(=O)NNc2ncnc3c2cnn3Cc2ccccc2)cc1OC	·	10µM*	·
COc1ccc(S(=O)(=O)N(CCc2ccccc2)CC(=O)Nc2cc(Cl)ccc2C)cc1	·	·	-6
Cc1nn(C)c(C)c1NC(=O)CSc1nc(C2CC2)nc2c1cnn2-c1ccccc1	-24%	-8%	3
CC(C)CNC(=O)c1cc([N+](=O)[O-])ccc1N1CCCCC1	-9%	0%	·
COc1ccc(/C=C/C(=O)OCC(=O)Nc2ccc(C)cc2)cc1S(=O)(=O)N1CCOCC1	-2%	12%	·
Cc1cccc(N=C2NC(=O)/C(=C/C=C/c3ccco3)S2)c1	-24%	?	-11
